PubChem BioAssay (Tox21)
Inconclusive results are not listed. A call without a number means that no potency is given here. Active and inactive are the calls of the source. Calls follow the shape of the full dose curve.

Each molecule was assayed against Thyrotropin receptor (Homo sapiens) (UniProt P16473) (assay: qHTS assay to identify small molecule antagonists of the thyroid stimulating hormone receptor (TSHR) signaling pathway (AID 1259385; also: nearly all actives have a fitted effect of over 20% in size)). Settings: TSHR-HEK293 cAMP HTRF, TSH-stimulated antagonist mode; series mostly up to 92.4 µM; activity change, negative = inhibition: at the top concentration.
Sequence of Thyrotropin receptor (Homo sapiens) (P16473 whole entry, looked up): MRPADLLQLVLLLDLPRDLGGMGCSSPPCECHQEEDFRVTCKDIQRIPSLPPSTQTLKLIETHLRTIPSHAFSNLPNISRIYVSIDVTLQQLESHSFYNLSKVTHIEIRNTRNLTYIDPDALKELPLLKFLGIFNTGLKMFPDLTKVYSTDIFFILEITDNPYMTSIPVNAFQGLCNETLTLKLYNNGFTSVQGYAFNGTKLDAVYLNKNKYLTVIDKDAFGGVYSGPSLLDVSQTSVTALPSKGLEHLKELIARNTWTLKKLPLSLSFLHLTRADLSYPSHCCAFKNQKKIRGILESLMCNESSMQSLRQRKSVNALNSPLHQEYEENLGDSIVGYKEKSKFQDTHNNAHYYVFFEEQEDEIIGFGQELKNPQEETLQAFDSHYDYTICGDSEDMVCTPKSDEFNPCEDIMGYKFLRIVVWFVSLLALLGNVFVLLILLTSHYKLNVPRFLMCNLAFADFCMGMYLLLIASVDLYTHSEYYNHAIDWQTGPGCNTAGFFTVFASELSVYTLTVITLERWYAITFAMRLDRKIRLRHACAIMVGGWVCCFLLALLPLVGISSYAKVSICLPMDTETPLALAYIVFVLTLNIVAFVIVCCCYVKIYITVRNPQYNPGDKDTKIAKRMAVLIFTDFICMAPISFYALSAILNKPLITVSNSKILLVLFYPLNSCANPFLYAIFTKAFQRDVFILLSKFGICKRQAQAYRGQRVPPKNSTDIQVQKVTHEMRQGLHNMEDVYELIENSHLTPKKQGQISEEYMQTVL
Source text: U.S. Tox21 Program National Center for Advancing Translational Sciences [NCATS] NIH Chemical Genomics Center [NCGC] U.S. Environmental Protection Agency [EPA] National Institutes of Environmental Health Sciences [NIEHS] National Toxicology Program [NTP] U.S. Food and Drug Administration [FDA] Tox21 Assay Overview: TSHR is the receptor for thyrotropin (thyroid stimulating hormone or TSH), a member of the glycoprotein hormone family. TSH is released by the anterior pituitary gland and is the main regulator of thyroid gland growth and development. Upon binding circulating thyrotropin, a G-protein signal cascade activates adenylyl cyclase and […] cAMP concentration is increased. cAMP is a key second messenger involved extensively in cellular signal transduction pathways associated with the majority of G-protein coupled receptors (GPCRs). The activation of these GPCRs by neurotransmitters, lipids, nucleotides, peptides and hormones results in the activation or the inhibition of plasma membrane-bound adenylate cyclase through heterotrimeric G-proteins. A cell-based TSHR assay can be used to screen chemical compounds that modulate TSHR either in agonist or antagonist mode.
Tox21 Assay Protocol Summary: TSHR-Hek293 cells were dispensed at 800 cells/4uL/well in 1536-well white plates using a Multidrop dispenser. After the assay plates were incubated at a 37C/5% CO2 incubator for 18 hrs, 23 nL of compounds dissolved in DMSO, positive controls or DMSO only was transferred to the assay plate by a pin tool, followed by 1 ul medium containing Ro20-1724. For the antagonist mode screening, 1 uL of TSH was added on the top of the cell/compound mixtures to achieve a final agonist concentration of 1.5 ng/mL. After 30 min of incubation at room temperature, 2.5 ul/well of cAMP-d2 and 2.5 ul/well of anti-cAMP-cryptate were added respectively into the assay plates using a Flying Reagent Dispenser. The plates were incubated at room temperature for 1 hr. The fluorescence intensity in the plates was measured using an Envision plate reader. Each test compound was measured at 15 concentrations and in triplicates.
Potency is read from the fitted curve at half-maximal effect.

Compound	activity change, negative = inhibition	Potency
CC(N)=O	-0.505% [at 240 µM] (inactive)	–
O=C(O)c1cccc(C(=O)O)c1	–	inactive
CC(=O)OCC1=C(C(=O)O)N2C(=O)[C@@H](NC(=O)Cc3cccs3)[C@H]2SC1	-1.22% [at 42.5 µM] (inactive)	–
CCCN[C@H]1CCc2nc(N)sc2C1	–	inactive
CC(=O)Nc1ccc(C(=O)CCl)cc1	8.66% (inactive)	–
NC(Cc1ccc(Cl)cc1)C(=O)O (stereo not given)	0.481% [at 0.349 µM] (inactive)	–
NCCO	–	inactive
CCCCCCCCCCCCCCCCCl	-1.34% [at 19 µM] (inactive)	–
Nc1nc(=S)c2[nH]cnc2[nH]1	–	inactive
C[N+]1([O-])CCOCC1	0.311% (inactive)	–
CC(=O)CC(=O)Nc1ccc2[nH]c(=O)[nH]c2c1	-0.351% (inactive)	–
COc1cc(C(=S)N2CCOCC2)ccc1O	-4.18% [at 42.5 µM] (inactive)	–
CCC(C)(Oc1ccc(C2(c3ccc(OC(C)(CC)C(=O)O)cc3)CCCCC2)cc1)C(=O)O (stereo not given)	-2.31% [at 42.5 µM] (inactive)	–
CC(C)(c1ccccc1)c1ccc(Nc2ccc(C(C)(C)c3ccccc3)cc2)cc1	–	inactive
Cc1cccc(O)c1C	–	inactive
COc1nc(C)nc(Cl)c1NC1=NCCN1	1.48% [at 42.5 µM] (inactive)	–
O=C(OCc1ccccc1)c1ccc(O)cc1	–	inactive
c1ccc2cc3c(ccc4ccccc43)cc2c1	–	inactive
O=C(O)CCc1ccccc1	2.2% (inactive)	–
Cc1ccnc2c1NC(=O)c1cccnc1N2C1CC1	–	inactive

Compound	activity change, negative = inhibition	Potency
CC[C@]1(O)C[C@@H]2CN(CCc3c([nH]c4ccccc34)[C@@](C(=O)OC)(c3cc4c(cc3OC)N(C)[C@H]3[C@@](O)(C(=O)OC)[C@H](OC(C)=O)[C@]5(CC)C=CCN6CC[C@]43[C@@H]65)C2)C1	–	inactive
Cc1ccc(-c2cc(C(F)(F)F)nn2-c2ccc(S(N)(=O)=O)cc2)cc1	–	inactive
OCC(CO)N[C@H]1C[C@](O)(CO)[C@@H](O)[C@H](O)[C@H]1O	0.324% [at 42.5 µM] (inactive)	–
CC(C)(C)NCC(O)c1cc(O)cc(O)c1 (stereo not given)	7.31% [at 42.5 µM] (inactive)	–
C=CS(=O)(=O)O	-0.129% (inactive)	–
CCN1CCCC1CNC(=O)c1cc(S(=O)(=O)CC)c(N)cc1OC (stereo not given)	-5.54% [at 42.5 µM] (inactive)	–
Nc1ccc2cc3ccccc3cc2c1	–	inactive
OCCN1CCNCC1	–	inactive
C=CC(=O)OCCCCCCOC(=O)C=C	–	inactive
O=C(O)c1cc(Cl)cc(Cl)c1	-2.62% (inactive)	–
Oc1ccc(Cl)cc1Cc1cc(Cl)ccc1O	–	inactive
O=C1OC2(c3ccc(O)cc3Oc3cc(O)ccc32)c2ccccc21	–	inactive
CCOc1ccc2c(c1)C(C)=CC(C)(C)N2	–	inactive
COc1ccc(CCN(C)CCCC(C#N)(c2ccc(OC)c(OC)c2)C(C)C)cc1OC (stereo not given)	–	43.2 µM (active)
CC1=C(C=O)C(C)(C)CC=C1	0.97% (inactive)	–
c1ccc2n[nH]nc2c1	–	inactive
Cc1cccc([N+](=O)[O-])c1C(=O)O	-0.434% (inactive)	–
CC(C)(C)c1cc(C(C)(C)C)c(O)c(C(C)(C)C)c1	–	inactive
Nc1nc2ccccc2[nH]1	–	inactive
Oc1c(Cl)cc(Cl)c(Cl)c1Cc1c(O)c(Cl)cc(Cl)c1Cl	–	inactive
